# Compounds with a hit are over-represented: about 2.9% of the library has one in this group of screens.
# PAFAH1B3 inh – inhibitors of human PAFAH1B3. recombinant PAFAH1B3, FP-rhodamine probe, fluorescence polarization. inhibition, % at 3.39 µM. 340,000 compounds, 0.28% hits. AID 492972. Q15102;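 active = inhibition above the screen-wide average of all tested compounds plus 3 SD, cut at about 25% in these data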;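 also: 0% = enzyme with DMSO only and 100% = wells lacking PAFAH1B3 protein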
# Target sequence (Q15102 whole entry, looked up): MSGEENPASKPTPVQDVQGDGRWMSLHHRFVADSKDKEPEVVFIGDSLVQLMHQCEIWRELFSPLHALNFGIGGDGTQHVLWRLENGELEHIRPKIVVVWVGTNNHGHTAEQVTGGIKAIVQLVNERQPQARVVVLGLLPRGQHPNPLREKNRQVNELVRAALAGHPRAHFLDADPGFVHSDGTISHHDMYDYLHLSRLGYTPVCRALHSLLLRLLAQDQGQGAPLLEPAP
# pPAFAH inh – inhibitors of human plasma PAF acetylhydrolase (pPAFAH). recombinant pPAFAH, FP-rhodamine probe fluorescence polarization. 330,000 compounds, 1.5% hits. inhibition, % at 3.39 µM;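 active = inhibition above the mean inhibition across the screen plus 3 SD, cut at about 25% in these data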;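 also: inhibitors block binding of the rhodamine activity-based probe so polarization drops; 0% = enzyme with DMSO and 100% = wells lacking pPAFAH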
# Target sequence (Q13093 whole entry, looked up): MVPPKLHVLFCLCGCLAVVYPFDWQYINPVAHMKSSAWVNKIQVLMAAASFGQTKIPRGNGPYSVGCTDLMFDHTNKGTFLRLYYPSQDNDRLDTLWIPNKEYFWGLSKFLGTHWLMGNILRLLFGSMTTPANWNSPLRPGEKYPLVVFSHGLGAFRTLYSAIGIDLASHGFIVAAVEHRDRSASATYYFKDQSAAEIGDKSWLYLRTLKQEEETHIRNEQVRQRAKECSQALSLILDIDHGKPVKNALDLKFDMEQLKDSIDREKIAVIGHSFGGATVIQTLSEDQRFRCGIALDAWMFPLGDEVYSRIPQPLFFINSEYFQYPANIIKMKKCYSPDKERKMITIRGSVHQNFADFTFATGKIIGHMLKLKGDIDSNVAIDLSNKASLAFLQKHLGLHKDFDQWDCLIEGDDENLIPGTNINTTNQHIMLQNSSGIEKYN
# Fam108B counter – blocks mouse Fam108B hydrolase in RBBP9 counter-screen. recombinant Fam108B, FP-Rh probe fluorescence polarization. inhibition, % at 9.51 µM. 300,000 compounds, 0.33% hits;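 active = inhibition above the screen mean inhibition plus 3 SD, computed separately per campaign, cut at about 18% in these data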;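 also: inhibitors lower polarization as less probe binds the enzyme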
# PAFAH1B2 inh – inhibitors of human PAFAH1B2. P68402. recombinant PAFAH1B2, FP-rhodamine activity probe, fluorescence polarization. inhibition, % at 3.39 µM. 340,000 compounds, 1.2% hits;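 active = inhibition above the mean of all tested compounds plus 3 SD, cut at about 24% in these data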;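 also: 0% = enzyme with DMSO and 100% = wells lacking PAFAH1B2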
# PAFAH2 FP inh – PAFAH2 (human) inhibition; inhibition, % at 3.39 µM; 340,000 compounds, 0.99% hits; recombinant PAFAH2, FP-rhodamine activity probe, fluorescence polarization;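 active = inhibition above the mean over all tested compounds plus 3 SD, cut at about 30% in these data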;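 also: inhibitors block probe labeling of enzyme so polarization drops; 0% = enzyme with DMSO and 100% = wells lacking PAFAH2 protein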
# PME-1 inh – blocks human protein phosphatase methylesterase 1; Q9Y570; recombinant PME-1, FP-Rh probe fluorescence polarization; inhibition, % at 5.9 µM; 320,000 compounds, 0.53% hits; AID 2130;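 active = inhibition above the campaign mean of all compounds plus 3 SD, cut at about 26% in these data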;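 also: competitive labeling of PME-1 active site by serine hydrolase directed probe; 0% = PME-1 with DMSO and 100% = wells lacking PME-1 enzyme; inhibitors block probe labeling so polarization falls and inhibition rises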
# Fam108b inh conf – Fam108b (mouse) hydrolase inhibition, confirmation assay; inhibition, % at 9.51 µM; shares compounds with Fam108B counter; 930 compounds, 44% hits; recombinant Fam108b, FP-Rh probe fluorescence polarization;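 active = inhibition above a limit from the primary screen, the mean over all compounds plus 3 SD, cut at about 19% in these data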;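 also: 0% = median of active Fam108b wells and 100% = catalytically dead S170A mutant; inhibitors free the probe so polarization falls as inhibition rises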
# Fam108b inh – inhibits mouse Fam108b in gel-based ABPP; shares compounds with Fam108B counter; recombinant Fam108b, fluorophosphonate probe; 260 compounds, 44% hits; AID 588649; inhibition, % at 20 µM; in the data active = inhibition above about 40%
# * hit, by the source's call; x = no result given.
SMILES,PAFAH1B3 inh,pPAFAH inh,Fam108B counter,PAFAH1B2 inh,PAFAH2 FP inh,PME-1 inh,Fam108b inh conf,others
O=c1[nH]c2ccc(NC(=S)Nc3ccccc3Cl)cc2[nH]1,-1.5,1.1,0.0,3.0,-0.8,3.9,x,
Nc1cc(Cl)nc(N/N=C/c2c(O)ccc3ccccc23)n1,8.0,15.5,28.1*,5.8,-3.6,31.7*,2.3,
O=[N+]([O-])c1cc(Cl)cc(C2=NCCN2)c1,0.0,-4.3,-2.1,1.8,-5.5,-0.8,x,
CCN1CCc2c(sc(NC(=O)Nc3ccc(Cl)c(Cl)c3)c2C(N)=O)C1,9.6,32.5*,31.9*,7.9,-5.8,56.7*,4.1,
Cc1ccc(C(=O)N/N=C/c2ccc(-c3ccc(Br)cc3[N+](=O)[O-])o2)o1,3.5,26.4*,19.1*,7.1,8.8,53.1*,-5.1,
CCc1nc2ccccc2c(C(=O)OCCN2C(=O)c3ccccc3C2=O)c1C,8.8,2.8,0.2,-3.0,3.0,-5.2,x,
N#Cc1ccc(-c2ccco2)nc1SCC(=O)c1ccc(Cl)cc1,2.5,38.9*,0.8,6.7,0.5,-2.7,x,
COc1ccc(NC(=O)Nc2cccc3c2O[C@H](CN(C)S(=O)(=O)c2ccccc2)[C@@H](C)CN([C@H](C)CO)C3=O)cc1,-1.2,-0.9,x,4.4,12.1,x,x,
CN(C)c1nc(OCCNC(=O)Nc2ccc(Cl)cc2)nc(N(C)C)n1,6.7,25.5*,-2.8,4.0,-1.9,-4.1,x,
COc1cccc2c1C(=O)c1c(O)c3c(c(O)c1C2=O)C[C@](O)(C(C)=O)C[C@H]3O[C@@H]1C[C@@H](N)[C@@H](O)[C@@H](C)O1,43.2*,56.9*,42.7*,48.6*,51.0*,50.8*,41.8*,
COc1ccc(/C=N/NC(=O)c2cccc([N+](=O)[O-])c2)cc1OS(=O)(=O)c1ccccc1,-3.3,2.6,31.5*,7.3,-48.5,2.4,25.6*,
O=C(COC(=O)/C=C/c1cccs1)Nc1nc(-c2cccc(Br)c2)cs1,0.4,0.0,20.9*,7.3,9.7,44.2*,4.9,
Cc1c(O)ccc(C(Cc2ccc3ccccc3n2)=NO)c1O,x,x,x,x,x,x,x,Fam108b inh=0.0
Cc1[nH]nc2c1C(c1cccc(O)c1)C1=C(CC(C)(C)CC1=O)N2 (stereo not given),8.0,-2.1,-2.4,5.9,12.7,1.4,x,
CC(C)Oc1ccc(CNC(=O)C2CCN(C(=O)N3CCOc4ccccc43)CC2)cc1,-6.6,4.4,0.7,1.3,3.5,-1.4,x,
CCC(=O)Nc1ccc(-c2nc3ccccc3c(=O)o2)cc1,-6.3,x,x,6.6,2.9,x,x,
COc1ccc(CSCC(=O)N/N=C/c2ccccc2O)cc1,16.8,6.2,0.1,4.8,-43.7,-6.7,x,
N#C/C(=C\c1coc2ccc(O)cc2c1=O)C(=O)Nc1nc2ccccc2s1,2.8,33.1*,44.1*,8.3,29.0,-11.7,-38.9,
O=C(COC(=O)c1cc(Br)ccc1O)Nc1ccc2c(c1)OCCO2,10.4,3.3,-4.2,1.9,3.6,-1.4,x,
O=C(Nc1cccc(Cl)c1)Nc1ccc2c(c1)OCO2,7.1,14.4,19.1*,8.3,-7.7,20.2,-1.4,
O=C(NCc1ccccc1)C(=O)Nc1nc(C23CC4CC(CC(C4)C2)C3)cs1,7.2,2.7,-0.7,11.8,-0.9,1.9,x,
O=C(O)c1cc(N/N=C/c2c(O)ccc3ccccc23)ccc1Cl,19.8,11.0,18.9*,17.7,29.3,30.7*,19.1*,
COc1ccccc1C(C(C(=O)c1ccccc1)N1CCOCC1)N1CCOCC1 (stereo not given),7.3,x,x,5.6,2.6,x,x,
COc1cc(/C=N/n2c(-c3ccc4c(c3)NC(=O)CO4)csc2=Nc2cccc(C)c2)ccc1O,12.5,33.5*,20.9*,9.3,0.1,9.3,8.3,
CCOc1cc(CNc2ccc(N3CCOCC3)cc2)cc(Br)c1OCC,8.0,25.0*,6.2,3.6,7.3,1.0,x,
SMILES,PAFAH1B3 inh,pPAFAH inh,Fam108B counter,PAFAH1B2 inh,PAFAH2 FP inh,PME-1 inh,Fam108b inh conf,others
COc1ccc(NS(=O)(=O)c2cccc(C(=O)NNC(=O)CNC(=O)c3ccc(C)cc3)c2)cc1,13.2,34.1*,0.1,1.2,3.5,-1.8,x,
NC(=O)CN1C(=O)C(=O)N(Cc2cccc(Cl)c2)C1=O,-0.6,-0.2,1.5,4.1,1.0,-0.6,x,
Cn1c(C(C#N)C2=C(Cl)C(=O)N(c3ccccc3)C2=O)nc2ccccc21 (stereo not given),x,19.0,25.0*,x,x,14.1,17.1,
Cc1ccc(C(=O)OCC(=O)N2CC(C)OC(C)C2)cc1 (stereo not given),-4.0,-0.7,3.0,1.1,1.6,0.3,x,
Clc1cccc(Cl)c1COc1ccccn1,1.1,0.8,-0.6,1.4,1.5,9.1,x,
CC1CC(=O)c2c(cc3c(-c4c(O)cc(O)c5c(O)c6c(cc45)OC(C)CC6=O)c(O)cc(O)c3c2O)O1 (stereo not given),76.1*,80.0*,53.7*,53.3*,61.5*,0.1,65.9*,Fam108b inh=0.0
CCOc1ccc(C(=O)OCC(=O)NCCNC(=O)COC(=O)c2ccc(OCC)cc2)cc1,4.8,3.3,2.3,-0.8,-1.7,3.2,x,
C/C(=N\NC(=O)c1ccc(N/N=C(\C)c2ccc(O)cc2)cc1)c1ccc(O)cc1,8.8,11.8,15.6,6.1,6.3,27.7*,x,
COc1cccc(C(=O)OCC(=O)Nc2ccc3c(c2)OCCO3)c1,14.5,27.6*,x,8.7,76.3*,x,x,
Cc1ccc(C(=O)N/N=C\c2ccc(Br)o2)o1,3.8,-3.9,-1.3,4.2,2.7,-1.1,x,
Cc1cccc(NS(=O)(=O)c2cccc(C(=O)NCC(c3ccco3)N3CCCCC3)c2)c1 (stereo not given),-4.3,32.7*,-1.4,-0.4,-3.4,-0.1,x,
Cc1cccc(C(=O)NCC(c2ccco2)N2CCc3ccccc32)c1 (stereo not given),7.0,4.9,-2.4,6.1,6.0,3.9,x,
CCCNC(=O)C1CCN(S(=O)(=O)c2ccc(Br)cc2)CC1,3.9,0.3,0.8,25.1*,4.8,13.8,x,
O=C(OCCOc1ccc(Br)cc1)c1ccc(Cl)nc1,8.8,0.7,1.6,26.1*,1.7,-0.7,x,
CCOCc1cnc(C)nc1NCC(=O)c1c(C)[nH]c2ccccc12,10.0,4.0,57.2*,-1.7,4.9,-2.2,5.0,
Cc1c(NC(=O)C2CCCCN2S(=O)(=O)c2ccc(Cl)cc2)c(=O)n(-c2ccccc2)n1C (stereo not given),-2.6,-1.2,-0.1,-3.2,-1.2,0.5,x,
Cc1ccc(SCCC(=O)OCC(=O)Nc2ccc(S(N)(=O)=O)cc2)cc1,-2.7,12.2,2.5,24.2*,-7.0,-0.2,x,

# Compound activity: PubChem BioAssay, The Scripps Research Institute Molecular Screening Center
